PubChem BioAssay (NCATS)
Records with an inconclusive call do not appear. A call without a number means that no potency is given here. The source made the active and inactive calls. The call rests on the fitted dose curve; in most records, active means well fitted inhibition curve with a large enough effect; inconclusive means small, poorly fitted or top-dose-only effect; inactive means no such curve, though single readings can be large or run the other way.

Tests used:
[1] = system: Zika virus NS2B-NS3 protease (unlinked complex); assay: Primary screen GU Rhodamine qHTS for Zika virus inhibitors: Unlinked NS2B-NS3 protease assay (AID 1347159); further: nearly all actives have a fitted effect of over 60% in size
Procedure, shortened: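 Noncovalent NS2B hydrophilic domain/NS3 protease complex (25 nM final) in 10 mM Tris-HCl pH 8.0, 0.01% Tween 20, preincubated 15 min with compounds (up to 114 microM), then 1.5 microM Rhodamine110 substrate. Fluorescence change over 15 min fitted to 4-parameter Hill.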

[2] = system: Zika virus NS2B-NS3 protease (linked construct); assay: Primary screen NINDS Rhodamine qHTS for Zika virus inhibitors (AID 1347160); further: nearly all actives have a fitted effect of over 55% in size
Procedure, shortened: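 Purified NS2B-NS3 protease with the NS2B hydrophilic domain joined by a flexible linker (25 nM) in 10 mM Tris-HCl pH 8.0, 0.01% Tween 20, preincubated 15 min at RT with compound; Rhodamine110 peptide substrate 1.5 µM; fluorescence change over 15 min; 4-parameter Hill fit.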

SMILES | Potency [1] | Potency [2]
O=C(Nc1ccc2[nH]c(=O)oc2c1)C(=O)N1CCC(Cc2ccc(F)cc2)CC1 | inactive | inactive
C=C1C(=O)O[C@@H]2[C@H]1CC[C@H](C)[C@]1(CCC(=O)O1)C2(C)O (stereo partly drawn) | inactive | inactive
COc1ccncc1C(=O)NC(=O)Nc1ccc(-c2ccccc2)c(C(F)(F)F)c1 | inactive | inactive
CN1CCN(Cc2ccc(NC(=O)Cc3ccc(Oc4cc(NC(=O)C5CC5)ncn4)cc3)cc2C(F)(F)F)CC1 | inactive | inactive
Cc1ccc(-c2ncc[nH]2)cc1NC(=O)c1ccc(OCc2ccccn2)cc1 | inactive | inactive
CC1=C(C(=O)Nc2cc(Cl)ccc2Cl)C(c2ccco2)C2=C(CCCC2=O)N1 (stereo not drawn) | inactive | inactive
C=CC1(C)CC(O)C(C(=C)C(=O)OC)C(O)C1C(=C)CO (stereo not drawn) | inactive | inactive
O=c1cc(N2CCOCC2)nc2c3ccccc3ccn12 | inactive | inactive
CNC(=O)[C@@H](c1ccccc1)N1CCc2cc(OC)c(OC)cc2[C@@H]1CCc1ccc(C(F)(F)F)cc1 | inactive | inactive
